Compounds with a hit are over-represented: about 3.9% of the library has one in this group of screens.
ALR inh: human ALR oxidase inhibition via reduced H2O2; P55789; purified ALR, DTT oxidation, H2O2 HRP-luminol luminescence; inhibition, % (concentration not given with the values); hit rate 3.8% among 290,000; AID 485317;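 active = mean replicate inhibition above about 79%, with every replicate also reaching it, limit read from the data; inconclusive = only one of the two criteria met; inactive = mean below limit and not every replicate reaching it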
UBC9 SUMO inh: SUMOylation inhibition | AID 2006 | HTRF SUMOylation assay, SAE1/SAE2 + UBC9, in vitro | inhibition, % at 35 µM | P63279 | hit rate 0.36% among 290,000; in the data active = inhibition above about 50%, passing the limit was not always enough; inconclusive = no clear call, values can overlap the other calls
Target sequence (P63279 whole entry, looked up): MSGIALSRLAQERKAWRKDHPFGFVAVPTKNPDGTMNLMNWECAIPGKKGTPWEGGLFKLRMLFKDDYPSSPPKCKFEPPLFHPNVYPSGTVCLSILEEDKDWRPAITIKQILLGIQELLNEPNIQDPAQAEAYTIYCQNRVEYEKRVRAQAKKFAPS
H9c2 protect: myocardial damage modulation in H9c2 cells. H9c2 cardiomyocytes, H2O2 injury protection, ATPLite, 2 h. protection from H2O2 cell death, % at 20 µM. hit rate 0.63% among 360,000;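 active = compounds giving at least 50% protection of heart cells from peroxide-induced death in the single-dose screen, raw or plate-pattern-corrected value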;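 note: 0% = DMSO wells with peroxide and 100% = DMSO wells without peroxide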
NTR1 ag: agonists of human neurotensin receptor NTR1; NTR1-U2OS beta-arrestin-GFP spot imaging, agonist mode; AID 493036; hit rate 0.17% among 330,000; activation, % at 20 µM; P30989;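 active = activation at or above 40% of the spot to cytoplasm intensity ratio, with at least 20 cells analyzed; inconclusive = wells under 20 cells, flagged as cytotoxic or low count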;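 note: 0% = DMSO without peptide and 100% = 100 nM NTR1 peptide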
Target sequence (P30989 whole entry, looked up): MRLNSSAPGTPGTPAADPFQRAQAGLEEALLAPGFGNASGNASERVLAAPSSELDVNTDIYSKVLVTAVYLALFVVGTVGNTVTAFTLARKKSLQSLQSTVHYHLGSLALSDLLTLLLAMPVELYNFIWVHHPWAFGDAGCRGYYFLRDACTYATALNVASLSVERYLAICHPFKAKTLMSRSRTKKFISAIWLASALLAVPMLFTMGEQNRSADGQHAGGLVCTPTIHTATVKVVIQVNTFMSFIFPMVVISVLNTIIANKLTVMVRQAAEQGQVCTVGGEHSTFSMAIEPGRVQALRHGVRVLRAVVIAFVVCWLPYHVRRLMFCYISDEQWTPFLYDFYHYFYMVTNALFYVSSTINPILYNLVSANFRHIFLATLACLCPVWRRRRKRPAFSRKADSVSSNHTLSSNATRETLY
* marks the source's active call; other numbers are inactive results; ? = inconclusive; . = no result shown; ! = not active in a repeat.

SMILES | ALR inh | UBC9 SUMO inh | H9c2 protect | NTR1 ag
COc1ccc(C2=NN(C(=O)c3cccs3)C(c3ccccc3O)C2)cc1 (stereo not given) | 1 | 56* | -5 | 16
Cc1cccnc1Nc1nc(-c2ccc(O)cc2O)cs1 | 77* | -7 | 13 | 7
COc1cccc(/C=N/NC(=O)c2c(-c3ccccc3)noc2C)c1O | 45 | 24 | 41 | 1
O=C(NCCOc1ccccc1)C1Nc2ccc(C(F)(F)F)cc2C2c3ccccc3CC12 (stereo not given) | -7 | . | -8 | 10
O=C(NN=C1CCCCC1)c1cc(-c2ccccc2)n[nH]1 | 56 | -10 | 4 | -1
OCCCNC(=S)Nc1ccc(Nc2ccccc2)cc1 | 99* | 8 | -2 | 1
Cc1nc(C(F)(F)F)c(C(=O)O)cc1-c1nc(-c2ccccc2)cs1 | 95* | 4 | -1 | 0
CN(CC(=O)Nc1ccccc1Br)C(=O)Cn1[nH]c(=O)c2ccccc2c1=O | . | . | 83* | 0
N#Cc1c(NC(=O)c2cccnc2)sc2c1CCC2 | 8 | 3 | -13 | -1
CN(C)c1ccc(N2C(=O)CSC2=S)cc1 | 34 | 73* | -1 | 0
COC(=O)c1cc2sc(Cl)cc2n1Cc1nc(-c2cccc(C)c2)oc1C | . | -7 | . | .
CCN(Cc1ccccc1)c1ccc(/C=N/N=C(N)N)cc1 | 99* | -5 | -5 | 18
O=C(c1cccs1)N1CCN=C1SCc1cccnc1 | 99* | 11 | 3 | -4
N#CC1(NC(=O)COC(=O)Cn2[nH]c(=O)c3ccccc3c2=O)CCCCC1 | 5 | . | 74* | 0
CC1Cc2ccccc2N1C(=O)COC(=O)c1n[nH]c(=O)c2ccccc12 (stereo not given) | 1 | . | 54* | 2
COc1cccc(N2CCN(C(=O)c3ccc(CS(=O)Cc4ccc(Cl)cc4)o3)CC2)c1 (stereo not given) | -4 | 2 | 5 | 0
Oc1ccc(Br)cc1C=Nc1ccc(Cl)cc1 | -18 | 7 | 50* | 2
NS(=O)(=O)c1ccc(N=Cc2c(O)n(-c3nccs3)c(=O)c3ccccc23)cc1 | -5 | 32 | 52* | 2
O=[N+]([O-])c1ccc2c(c1)N([O-])C1(CCCCC1)[N+]2=O | . | 54* | . | .
c1ccc(-c2cc3c(N4CCOCC4)ncnc3s2)cc1 | 97* | 20 | 14 | 1
COc1cc([C@@H]2OC[C@@H]3[C@H]2CO[C@@H]3c2ccc3c(c2)OCO3)ccc1O | 13 | . | 8 | -1
Cc1ccc2nc3sc(C(=O)NCc4ccco4)c(N)c3cc2c1 | 8 | -4 | -11 | 0
CCN(CC(=O)Nc1ccccc1C(F)(F)F)C(=O)CCc1nc2sc3c(c2c(=O)[nH]1)CCCC3 | -14 | . | 5 | 1
O=C(NNS(=O)(=O)c1ccc(Br)cc1)C1CCCCC1 | 20 | 2 | 4 | 3
COc1ccc(NC(=O)c2cc3c(-c4ccc(OC)c(OC)c4)nn(C)c3s2)cc1OC | . | 1 | 62* | 6
SMILES | ALR inh | UBC9 SUMO inh | H9c2 protect | NTR1 ag
Cc1ccc2[nH]c3c(N4CCN(Cc5ccc6c(c5)OCO6)CC4)ncnc3c2c1 | . | 4 | . | .
Cc1cc(C)c(C)c(S(=O)(=O)N2CCC(C(=O)NNC(=O)c3ccccc3O)CC2)c1C | . | . | 66* | 0
COc1cccc2cc(C(=O)NCC3CCCO3)c(=O)oc12 (stereo not given) | . | 21 | -9 | -5
O=C(Nc1ccc2ncccc2c1)c1ccccc1Br | -21 | 10 | 1 | 3
O=C(CN1C(=O)NC2(CCCC2)C1=O)Nc1ccc(Cl)c(C(F)(F)F)c1 | -3 | -14 | -4 | 0
COc1ccc(/C=N/NC(=O)c2cccnc2)cc1CSc1ccccn1 | 99* | 24 | 20 | 2
O=C(C1=C(O)/C(=C/c2ccc(O)cc2)CCC1)C(F)(F)F | 99* | -11 | -9 | 4
CCc1nnc(NC(=O)CSc2nnc(Cc3ccccc3)o2)s1 | 1 | 23 | 2 | -1
Cc1ccnc(SCC(=O)c2ccc([N+](=O)[O-])cc2)n1 | 32 | -2 | 17 | 0
CCOc1ccc(C(=O)CC(NCc2cccs2)C(=O)O)cc1 (stereo not given) | 97* | 22 | -7 | .
Cc1c(OCC(=O)NC(Cc2ccc(Cl)cc2)C(=O)O)ccc2c3c(c(=O)oc12)CCC3 (stereo not given) | 6 | -5 | 2 | 1
Nc1cc([N+](=O)[O-])ccc1Nc1ccc(O)cc1 | 99* | 0 | 12 | 2
CCOC(=O)CC(=O)CSc1ccc2nnc(-c3cccc(F)c3)n2n1 | 28 | 27 | 12 | 3
O=C(NN=C1CCCC1)c1cc(-c2ccccc2)n[nH]1 | 97* | 10 | 4 | -1
Cc1ccc(CN2CCN(C(=O)C3CCCO3)CC2)cc1 (stereo not given) | 99* | 7 | 6 | -2
CC(=O)c1cccc(NC(=O)CSc2ccc(-c3ccc4c(c3)OCO4)nn2)c1 | 47 | -5 | -8 | 4
Cc1cc(C)nc(OC(C(=O)O)C(OCCc2ccccc2)(c2ccc(F)cc2)c2ccc(F)cc2)n1 (stereo not given) | -43 | 32 | 1 | 1
CCCCN1C(=O)C(=Nc2cccc3cnccc23)c2ccccc21 | 18 | 99* | -14 | 5
CCC(=O)NC(c1cc(Cl)c2ccccc2c1O)C(C)C (stereo not given) | 95* | . | -14 | 0
CCN(CC)c1ccc(NS(=O)(=O)c2ccc3c(c2)oc(=O)n3C)c(C)c1 | 99* | -19 | 2 | -1
c1ccc(N2CCN(c3c4c(nc5ncnn35)CCC4)CC2)cc1 | . | 9 | 1 | 3
O=[N+]([O-])c1cc(S(=O)(=O)C(F)(F)F)ccc1Sc1nc2ccccc2[nH]1 | 91* | -2 | -35 | 10
O=C(CN1CCN(c2ccc(O)cc2)CC1)Nc1cc(S(=O)(=O)N2CCCCC2)ccc1Cl | 45 | -2 | -10 | 6
O=S(=O)(O)c1ccc(N2N=C(c3ccccc3)CC2c2ccccc2)cc1 (stereo not given) | 99* | ? | 9 | -1
COC(=O)c1c(-c2ccco2)csc1NC(=O)C1CC=CCC1C(=O)O (stereo not given) | 4 | 21 | -2 | -1
SMILES | ALR inh | UBC9 SUMO inh | H9c2 protect | NTR1 ag
COc1ccc(N2CCN(C(CNC(=O)C(C)C)c3ccc4c(c3)OCO4)CC2)cc1 (stereo not given) | 86* | 14 | 1 | -1
Cc1cc(C)cc(OCC(=O)NNC(=O)c2ccccn2)c1 | 0 | . | 78* | 5
Clc1ccc(-c2nnc3sc(-c4ccccn4)nn23)cc1 | . | 27 | . | .
Cc1nn(-c2ccccc2)cc1/C=N/NC(N)=S | 97* | 17 | -4 | 1
CCCCC(=O)C1=C(N2CCCC2)CC(C)(C)CC1=O | 0 | . | 6 | -1
Nc1nc(CSc2nc3ccccc3s2)nc(Nc2ccccc2)n1 | . | -14 | . | 27
O=C(Nc1cccc(S(=O)(=O)N2CCOCC2)c1)C1CC(=O)N(c2ccc3c(c2)OCCO3)C1 (stereo not given) | -1 | . | 5 | 2
CCOC(=O)N/N=C/c1ccc(OC)c(O)c1 | 94* | 8 | -5 | 2
C=CCn1c(N)c(C(=O)N2CCN(C)CC2)sc1=S | 99* | -2 | 2 | 1
Nc1nnnn1/N=C/c1ccc(O)cc1 | 96* | 10 | -1 | -3
O=C(O)c1c(-c2ccccc2)oc2ccc(O)cc12 | 10 | 18 | 8 | -1
CCOC(=O)c1ccc(NC(=S)N2CCCC(C(=O)OCC)C2)cc1 (stereo not given) | -4 | 5 | 6 | 0

Screening results from PubChem.
